Measured values from PubChem BioAssay (Tox21).
Inconclusive results are not listed. Entries that show only a call come without a potency. Active and inactive are the calls of the source. Unless noted, calls follow the shape of the dose curve; as a rule, active = well fitted cell-killing curve with a large enough effect in the repeat runs; inconclusive = weak or mixed curves, or effect the other way; inactive = no such curve, though single readings can be large or run the other way.

Target: Progesterone receptor (Homo sapiens) (UniProt P06401)
Assay: qHTS assay to identify small molecule antagonists of the progesterone receptor (PR) signaling pathway (AID 1346795; active = well fitted inhibition curve with a large enough effect in the signal ratio in the repeat runs, not every such curve was filed as active; the % refers to the signal ratio)
Details: PR-UAS-bla HEK293T, beta-lactamase FRET ratio, 16 h; series mostly up to 92.4 µM
Procedure, shortened: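 In HEK293T cells bearing the PR-UAS-bla reporter, compound effects on promegestone-driven (1 nM) beta-lactamase expression are assessed after 16 hr using a fluorescent FRET substrate incubated 2 hr at room temperature.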

Chain of Progesterone receptor (Homo sapiens) (P06401 whole entry, looked up): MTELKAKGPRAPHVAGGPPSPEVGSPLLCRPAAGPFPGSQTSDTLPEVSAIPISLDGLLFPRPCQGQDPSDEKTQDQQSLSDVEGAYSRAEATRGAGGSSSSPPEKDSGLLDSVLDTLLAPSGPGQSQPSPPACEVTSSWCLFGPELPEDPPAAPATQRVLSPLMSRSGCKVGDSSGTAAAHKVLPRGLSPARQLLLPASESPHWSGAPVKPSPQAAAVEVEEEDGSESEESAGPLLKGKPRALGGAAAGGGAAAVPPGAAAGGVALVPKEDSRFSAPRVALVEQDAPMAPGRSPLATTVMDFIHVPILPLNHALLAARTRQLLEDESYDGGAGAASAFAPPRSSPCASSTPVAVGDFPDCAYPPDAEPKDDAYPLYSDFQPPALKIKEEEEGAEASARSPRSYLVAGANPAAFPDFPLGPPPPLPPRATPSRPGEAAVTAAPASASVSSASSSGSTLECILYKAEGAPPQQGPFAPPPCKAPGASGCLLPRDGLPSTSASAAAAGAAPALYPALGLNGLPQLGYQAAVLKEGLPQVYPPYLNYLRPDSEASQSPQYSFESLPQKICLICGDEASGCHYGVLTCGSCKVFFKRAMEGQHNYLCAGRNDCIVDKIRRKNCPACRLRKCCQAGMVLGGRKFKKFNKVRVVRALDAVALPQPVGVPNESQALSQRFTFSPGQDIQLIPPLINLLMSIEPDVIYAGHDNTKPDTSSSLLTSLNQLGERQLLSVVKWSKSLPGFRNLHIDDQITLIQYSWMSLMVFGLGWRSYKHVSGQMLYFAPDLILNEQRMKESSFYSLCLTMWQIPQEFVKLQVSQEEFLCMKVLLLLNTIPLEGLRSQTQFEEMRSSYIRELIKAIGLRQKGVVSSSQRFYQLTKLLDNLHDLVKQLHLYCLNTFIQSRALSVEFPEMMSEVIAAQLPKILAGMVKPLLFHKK

Q: For `O=S(=O)(O)CCN1CCN(CCO)CC1`, which Potency is on record?
A: inactive

Q: For `CC(COC(C)(C)C)OCCCO` (centres undefined), which Potency is on record?
A: inactive

Q: For `O=C(O)c1ccc(Cl)cc1Cl`, which Potency is on record?
A: inactive

Q: Which Potency does the source give for `COc1ccc(-c2cc(=O)c3c(O)cc(O[C@@H]4O[C@H](CO[C@@H]5O[C@@H](C)[C@H](O)[C@@H](O)[C@H]5O)[C@@H](O)[C@H](O)[C@H]4O)cc3o2)cc1O` here?
A: inactive

Q: For `CC(C)N(c1ccccc1)C(C)C`, which Potency is on record?
A: inactive

Q: For `O=Cc1ccc(Cl)c(Cl)c1`, which Potency is on record?
A: inactive

Q: For `CC(C)=CCOC(=O)c1ccccc1`, which Potency is on record?
A: inactive

Q: With `CCC(C=O)CC` as the compound, how does the Potency read?
A: inactive

Q: For `CC(N)C(=O)OC(C)(C)Cc1ccc(Cl)cc1` (centres undefined), which Potency is on record?
A: inactive

Q: With `Nc1nnc(-c2cccc(Cl)c2Cl)c(N)n1` as the compound, how does the Potency read?
A: inactive

Q: Which Potency does the source give for `CC1(C)S[C@@H]2[C@H](N=CN3CCCCCC3)C(=O)N2[C@H]1C(=O)O` here?
A: inactive

Q: Which Potency does the source give for `O=S(=O)(O)c1cc(O)c2ccc(Nc3ccccc3)cc2c1` here?
A: inactive

Q: Which Potency does the source give for `C[C@@H](Oc1ccc(CNC(=O)c2cccnc2Oc2ccc3c(c2)OCO3)c(F)c1)C(=O)O` here?
A: inactive

Q: For `COc1cc(C(=S)N2CCOCC2)cc(OC)c1OC`, which Potency is on record?
A: inactive

Q: With `Cc1ccsc1/C=C/C1=NCCCN1C` as the compound, how does the Potency read?
A: inactive

Q: With `OCCCCC(O)CO` (centres undefined) as the compound, how does the Potency read?
A: inactive

Q: Which Potency does the source give for `CC(CN)CC(C)(C)CCN` (centres undefined) here?
A: inactive

Q: Which Potency does the source give for `CCCCCCCCCCCCCC` here?
A: inactive

Q: Which Potency does the source give for `O=P(O)(O)OP(=O)(O)O` here?
A: inactive

Q: For `CC(=O)CCCCn1c(=O)c2c(ncn2C)n(C)c1=O`, which Potency is on record?
A: inactive

Q: Which Potency does the source give for `CC(=O)N[C@@H](CCC(=O)O)C(=O)O` here?
A: inactive

Q: Which Potency does the source give for `Cc1ccccc1OCC(O)CO` (centres undefined) here?
A: inactive

Q: With `CCCOC(OCCC)OCCC` as the compound, how does the Potency read?
A: inactive

Q: For `CN(C)c1ccc(C=O)cc1`, which Potency is on record?
A: inactive

Q: Which Potency does the source give for `NCCS` here?
A: inactive

Q: For `O=C1CC(c2ccc(Cl)cc2)CC(=O)N1`, which Potency is on record?
A: inactive

Q: For `O=C1CCCC(=O)O1`, which Potency is on record?
A: inactive

Q: Which Potency does the source give for `CC(=O)Nc1ccc(S(=O)(=O)Cl)cc1` here?
A: inactive

Q: For `CCCCN`, which Potency is on record?
A: inactive

Tested on: not listed separately
Assay: qHTS assay to identify small molecule antagonists of the progesterone receptor (PR) signaling pathway - cell viability counter screen (AID 1346798); also: nearly all actives have a fitted effect of over 50% in size
Details: PR-UAS-bla HEK293T viability, CellTiter-Glo luminescence, 16 h; series mostly up to 92.4 µM
Procedure, shortened: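 Following a 4 hr attachment, PR-UAS-bla HEK293T cells in charcoal-stripped FBS medium were exposed to compounds with R5020 for 16 hr; CellTiter-Glo was added and luminescence read after 30 min at room temperature.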

Q: With `CC(COC(C)(C)C)OCCCO` (centres undefined) as the compound, how does the Potency read?
A: inactive

Q: Which Potency does the source give for `O=C(O)c1ccc(Cl)cc1Cl` here?
A: inactive

Q: With `CC(C)CCCCOC(=O)c1ccccc1C(=O)OCCCCC(C)C` as the compound, how does the Potency read?
A: inactive

Q: With `COc1ccc(-c2cc(=O)c3c(O)cc(O[C@@H]4O[C@H](CO[C@@H]5O[C@@H](C)[C@H](O)[C@@H](O)[C@H]5O)[C@@H](O)[C@H](O)[C@H]4O)cc3o2)cc1O` as the compound, how does the Potency read?
A: inactive

Q: Which Potency does the source give for `CC(C)N(c1ccccc1)C(C)C` here?
A: inactive

Q: Which Potency does the source give for `O=Cc1ccc(Cl)c(Cl)c1` here?
A: inactive

Q: With `CC(C)=CCOC(=O)c1ccccc1` as the compound, how does the Potency read?
A: inactive

Q: With `CCC(C=O)CC` as the compound, how does the Potency read?
A: inactive

Q: With `Nc1nnc(-c2cccc(Cl)c2Cl)c(N)n1` as the compound, how does the Potency read?
A: inactive

Q: Which Potency does the source give for `CC1(C)S[C@@H]2[C@H](N=CN3CCCCCC3)C(=O)N2[C@H]1C(=O)O` here?
A: inactive

Q: Which Potency does the source give for `O=S(=O)(O)c1cc(O)c2ccc(Nc3ccccc3)cc2c1` here?
A: inactive

Q: For `CCCC/C=C\CCCCCCCCCC=O`, which Potency is on record?
A: inactive

Q: With `C[C@@H](Oc1ccc(CNC(=O)c2cccnc2Oc2ccc3c(c2)OCO3)c(F)c1)C(=O)O` as the compound, how does the Potency read?
A: inactive

Q: Which Potency does the source give for `COc1cc(C(=S)N2CCOCC2)cc(OC)c1OC` here?
A: inactive

Q: With `Cc1ccsc1/C=C/C1=NCCCN1C` as the compound, how does the Potency read?
A: inactive

Q: Which Potency does the source give for `OCCCCC(O)CO` (centres undefined) here?
A: inactive

Q: Which Potency does the source give for `NNc1nnc(NN)c2ccccc12` here?
A: inactive

Q: Which Potency does the source give for `CC(CN)CC(C)(C)CCN` (centres undefined) here?
A: inactive

Q: Which Potency does the source give for `CCCCCCCCCCCCCC` here?
A: inactive

Q: Which Potency does the source give for `O=P(O)(O)OP(=O)(O)O` here?
A: inactive

Q: Which Potency does the source give for `CC(=O)CCCCn1c(=O)c2c(ncn2C)n(C)c1=O` here?
A: inactive

Q: With `CC(=O)N[C@@H](CCC(=O)O)C(=O)O` as the compound, how does the Potency read?
A: inactive

Q: With `Cc1ccccc1OCC(O)CO` (centres undefined) as the compound, how does the Potency read?
A: inactive

Q: With `C=C1CC/C=C(\C)CC[C@@H]2[C@@H]1CC2(C)C` as the compound, how does the Potency read?
A: inactive

Q: For `CN(C)c1ccc(C=O)cc1`, which Potency is on record?
A: inactive

Q: For `c1ccc2c(c1)ccc1c3ccccc3ccc21`, which Potency is on record?
A: inactive

Q: With `NCCS` as the compound, how does the Potency read?
A: inactive

Q: With `COCCOCCOCCOCCOCCO` as the compound, how does the Potency read?
A: inactive

Q: Which Potency does the source give for `O=C1CC(c2ccc(Cl)cc2)CC(=O)N1` here?
A: inactive

Q: Which Potency does the source give for `O=C1CCCC(=O)O1` here?
A: inactive

Q: With `CCCCN` as the compound, how does the Potency read?
A: inactive

Tested on: not listed separately
Assay: qHTS assay to identify small molecule agonists of the progesterone receptor (PR) signaling pathway - cell viability counter screen (AID 1346799; calls by dose curve; also: nearly all actives have a fitted effect of over 45% in size)
Details: PR-UAS-bla HEK293T viability, CellTiter-Glo luminescence, 16 h; series mostly up to 92.4 µM
Procedure, shortened: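 Here, 3,000 PR-UAS-bla HEK293T cells per well were treated with compounds for 16 hr after a 6 hr preincubation at 37C and 5% CO2; cell viability is the CellTiter-Glo luminescence signal.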

Q: Which Potency does the source give for `CCOC(=O)CC(=O)c1ccccc1` here?
A: inactive

Q: Which Potency does the source give for `O=C(O)c1ccc(Cl)cc1Cl` here?
A: inactive

Q: Which Potency does the source give for `CC(C)CCCCOC(=O)c1ccccc1C(=O)OCCCCC(C)C` here?
A: inactive

Q: Which Potency does the source give for `COc1ccc(-c2cc(=O)c3c(O)cc(O[C@@H]4O[C@H](CO[C@@H]5O[C@@H](C)[C@H](O)[C@@H](O)[C@H]5O)[C@@H](O)[C@H](O)[C@H]4O)cc3o2)cc1O` here?
A: inactive

Q: With `CC(C)N(c1ccccc1)C(C)C` as the compound, how does the Potency read?
A: inactive

Q: With `CC(C)=CCOC(=O)c1ccccc1` as the compound, how does the Potency read?
A: inactive

Q: With `CCC(C=O)CC` as the compound, how does the Potency read?
A: inactive

Q: Which Potency does the source give for `Nc1nnc(-c2cccc(Cl)c2Cl)c(N)n1` here?
A: inactive

Q: Which Potency does the source give for `O=S(=O)(O)c1cc(O)c2ccc(Nc3ccccc3)cc2c1` here?
A: inactive

Q: With `COc1cc(C(=S)N2CCOCC2)cc(OC)c1OC` as the compound, how does the Potency read?
A: inactive

Q: With `NNc1nnc(NN)c2ccccc12` as the compound, how does the Potency read?
A: inactive

Q: With `CCCCCCCCCCCCCC` as the compound, how does the Potency read?
A: inactive

Q: For `O=P(O)(O)OP(=O)(O)O`, which Potency is on record?
A: inactive

Q: Which Potency does the source give for `CC(=O)CCCCn1c(=O)c2c(ncn2C)n(C)c1=O` here?
A: inactive

Q: Which Potency does the source give for `CC(=O)N[C@@H](CCC(=O)O)C(=O)O` here?
A: inactive

Q: Which Potency does the source give for `Cc1ccccc1OCC(O)CO` (centres undefined) here?
A: inactive

Q: For `C=C1CC/C=C(\C)CC[C@@H]2[C@@H]1CC2(C)C`, which Potency is on record?
A: inactive

Q: With `CCCOC(OCCC)OCCC` as the compound, how does the Potency read?
A: inactive

Q: With `CN(C)c1ccc(C=O)cc1` as the compound, how does the Potency read?
A: inactive

Q: With `c1ccc2c(c1)ccc1c3ccccc3ccc21` as the compound, how does the Potency read?
A: inactive

Q: With `NCCS` as the compound, how does the Potency read?
A: inactive

Q: Which Potency does the source give for `O=C1CCCC(=O)O1` here?
A: inactive

Q: With `CC(=O)Nc1ccc(S(=O)(=O)Cl)cc1` as the compound, how does the Potency read?
A: inactive

Q: With `CCCCN` as the compound, how does the Potency read?
A: inactive
